# The panel holds about 83,000 compounds, 20% with a hit somewhere; the sample as a whole holds those more often.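 Cell lines were cultured in 96-well plates, exposed to a single compound concentration, and assessed for percent growth 48 hours later.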 The source made the active and inactive calls. The calls were made as follows: active = growth percent below 10; inactive = the rest.
# Test system: MDA-MB-468 breast
# Assay: NCI-60 one-dose screen, 48 h (100 = growth as untreated, 0 = no growth, -100 = all killed)
# Conditions: 10 µM unless noted
row,Structure (SMILES),growth
1,CSc1ccc(Cl)c(C(=O)Nc2sccc2C(N)=O)c1,-7.28% (active)
2,CN1CCc2c(Sc3ccc(C(=O)NO)cc3)c3ccccc3n2C1,21% (inactive)
3,COC(=O)C(O)c1ccccc1 (stereo unspecified),112% (inactive)
4,CCN1C2=C(SC(=S)C1=C1SC(C(=O)OC)=C(C(=O)OC)S1)SC(=Nc1ccc(OC)cc1)C2=O,-78% (active)
5,COC1=CC(c2ccc[nH]2)=N/C1=C\c1[nH]c(C)c(C(=O)CCCCCCCCC(=O)O[C@H]2CC[C@H]3C4CCc5cc(O)ccc5C4CC[C@]23C)c1C (stereo partly specified),37.5% (inactive)
6,C1=C2CCCC3=Cc4ccccc4OC23Oc2ccccc21,25.5% (inactive)

# Reference: PubChem BioAssay (NCI)
